Test results published in PubChem BioAssay (NCI).
Where “and” joins values, the source holds several entries; their conditions need not be identical. Equal entries are not always repeated. The panel holds about 83,000 compounds, 20% with a hit somewhere; the sample as a whole holds those more often.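 The test compound was applied at a single concentration to cells in 96-well plates for 48 hours, and percent growth was recorded.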 Calls of active or inactive are those of the source. Rule for the calls: active = growth percent below 10; inactive = the rest.

Columns and labels:
Assay in all cases: NCI-60 one-dose screen, 48 h (100 = growth as untreated, 0 = no growth, -100 = all killed)
Conditions in all cases: 10 µM unless noted
[1] = test system: NCI/ADR-RES ovarian
[2] = test system: T-47D breast
[3] = test system: BT-549 breast
[4] = test system: MDA-MB-435 melanoma
[5] = test system: SW-620 colon
[6] = test system: MCF7 breast
[7] = test system: HCT-116 colon
[8] = test system: HCC-2998 colon
[9] = test system: KM12 colon

Measured: growth

COC(=O)C12C3C4C1C1C2C3C41NC(=O)c1csc([C@@H](C[C@H](C(C)C)N(C)C(=O)[C@@H](NC(=O)[C@H]2CCCCN2C)C2CC2)OC(C)=O)n1 (stereo not given in full)
active: [3] -17.2% | [4] -29.7% | [7] 2.94% | [9] 5.25%
inactive: [1] 40.7% | [2] 61.4% | [5] 26.1% | [6] 18.8% | [8] 28.4%

Cc1cc[c-]cc1.Fc1c[c-]c(-c2ccccn2)c(F)c1.N#CCC[PH+](CCC#N)c1ccccc1.[Pt+2]
inactive: [1] 55.3% | [2] 29.1% | [3] 55.7% | [4] 30.9% | [6] 20.8% | [7] 19.1% | [8] 82.4% | [9] 74.1%
active: [5] 6.78%

O=C1NC(=O)C(=Cc2ccccc2)C(=O)N1
inactive: [1] 100% and 103% | [2] 94.8% and 105% | [3] 106% and 116% | [4] 113% and 104% | [5] 103% and 105% | [6] 145% and 102% | [7] 94% and 102% | [8] 99.6% and 117% | [9] 114% and 108%

CO/N=C1\CC[C@]2(C)[C@H]3CC[C@]4(C)C(=O)CC[C@H]4[C@@H]3C[C@@H]3SC(N)=N[C@@]32C1
inactive: [1] 99.6% | [2] 84.4% | [3] 106% | [4] 91.5% | [5] 106% | [6] 89.1% | [7] 87.2% | [8] 103% | [9] 97.7%

Oc1cc(N2CC2)c(O)cc1N1CC1
inactive: [2] 19.2% | [3] 30%
active: [1] 1.01% | [4] 0.0051% | [5] 3.72% | [6] -30.3% | [7] 6.02% | [8] -55.2% | [9] -52.7%

N#CC(N)c1ccccc1 (stereo not given)
inactive: [1] 108% | [2] 114% | [3] 96.3% | [4] 98.3% | [5] 103% | [6] 111% | [7] 96.4% | [8] 113% | [9] 103%

COc1ccc2c(c1)c(-c1nc(-c3cn(C)c4ncccc34)cs1)cn2CCCCN1CCOCC1
active: [4] -83.4% | [5] -77.1% | [8] 7.68% | [9] -5.62%
inactive: [1] 59.6% | [2] 64.5% | [3] 76.8% | [6] 15.1% | [7] 11.4%

C/C(=C\c1ccn(-c2ccc(N)c(C(F)(F)F)c2)n1)[C@@H]1C[C@@H]2O[C@]2(C)CCC[C@H](C)[C@H](O)[C@@H](C)C(=O)C(C)(C)[C@@H](O)CC(=O)O1
active: [1] 0.324% | [4] -26.8% | [7] 9.04% | [8] 0.272%
inactive: [2] 47.6% | [3] 28.2% | [5] 44.5% | [6] 17% | [9] 20.6%

C[C@]12C[C@H](c3ccoc3)OC(=O)[C@H]1CC[C@@]1(C)[C@@H]2[C@H]2C=C[C@]1(O)C(=O)O2
inactive: [1] 106% | [2] 103% | [3] 86.5% | [4] 98.1% | [5] 109% | [6] 92.7% | [7] 76.6% | [8] 103% | [9] 104%

C[C@]12CCC(=O)C[C@@H]1CC[C@@H]1[C@@H]2CC[C@]2(C)[C@@H](OC(=O)N(CCCl)N=O)CC[C@@H]12
inactive: [1] 25% | [2] 34% | [3] 32.9% | [4] 25.9% | [5] 31.7% | [6] 47.7% | [7] 25.9% | [8] 44.6%
active: [9] 3.72%

CCCC(C)SP(=S)(SC(C)CCC)SC(C)CCC (stereo not given)
inactive: [1] 99.9% | [2] 100% | [3] 99.8% | [4] 97.3% | [5] 91.7% | [6] 95.1% | [7] 101% | [8] 91.5% | [9] 97.3%

Cc1ccc(S(=O)(=O)n2cc([C@@]3(O)C[C@H](CSC#N)OC3=O)c3ccccc32)cc1
inactive: [1] 82.2% | [2] 62.8% | [3] 70.9% | [4] 63.3% | [5] 36.1% | [6] 23.6% | [7] 45.6% | [8] 25.1% | [9] 68.7%

C=CC[PH+](c1ccccc1)c1ccccc1.C=CC[PH+](c1ccccc1)c1ccccc1.[Pt+2].[S-]c1nc2ccccc2[nH]1.[S-]c1nc2ccccc2[nH]1
active: [2] -6.06% | [3] -28.1% | [4] -50.5% | [5] 3.79% | [6] 3.99% | [7] -29.7% | [8] -33.2% | [9] -63%
inactive: [1] 88.4%

CC[CH2][Sn]([Cl])([Cl])[CH2]CC.Oc1ccccc1C=NCCN=Cc1ccccc1O
active: [2] -86.4% and -71% | [5] 2.07% and -59.7%
inactive: [1] 90.7% and 91.1% | [3] 72.7% and 37.4% | [4] 71.8% and 50.1% | [6] 21.9% and 17.1% | [7] 66.2% and 60.3% | [8] 66.5% and 52.5% | [9] 88.4% and 79.7%

CCCCS(=O)(=O)Cl
inactive: [1] 107% | [2] 100% | [3] 104% | [4] 108% | [5] 112% | [6] 97.7% | [7] 97.6% | [8] 124% | [9] 114%
